According to PubChem BioAssay (NCI):
This is part of a sample that, as a whole, favours compounds with a hit. Of some 83,000 tested, about 20% had one in any assay.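 Growth was measured after 48 h exposure to one concentration of compound in 96-well plates. Values under 10 count as active.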 Active and inactive are the calls of the source.

The compounds below were run on MOLT-4 leukemia (assay: NCI-60 one-dose screen, 48 h (100 = growth as untreated, 0 = no growth, -100 = all killed)). Details: 10 µM unless noted.
Method: Growth inhibition of the MOLT-4 human tumor cell line is measured as a screen for anti-cancer activity. Cells are grown in 96 well plates and exposed to the test compound for 48 hours. Compounds are tested at a single concentration, which is 10^-5 M for most compounds. The reported endpoint is percent growth (GI% or GIPRCNT), where numbers from 0 - 100% represent growth inhibition, and numbers from -100% - 0 represent cell death. For example, a value of 40 represents 60% growth inhibition. A value of 0 means no net growth occurred over the course of the experiment. A value of -40 indicates 40% of cells at the beginning of the experiment died by the end of the experiment. A value of -100 means all cells are dead at the end of the experiment.
NCI-60 Human Tumor Cell Lines Screen was performed using the standard one-dose NCI protocol, which is described in more detail at https://dtp.cancer.gov/discovery_development/nci-60/default.htm.
Compounds with GIPRCNT values below 10 were considered active. Activity score was based on GIPRCNT using the following formula: […]
Score is 0 for GIPRCNT values of 100 or above, 50 for GIPRCNT values of 0, and 100 for GIPRCNT values of -100.

Question: How did the growth turn out when `CC(CC1CCCCC1)NCc1ccccc1` (stereo not given) was run?
Answer: 100% (inactive)

Question: `Nc1c(F)cc(-c2nc3cc(F)ccc3[se]2)cc1Br` was tested. Which growth did it give?
Answer: 91.2% (inactive)

Question: How did the growth turn out when `C[C@]12CC[C@H]3[C@@H](CC[C@]4(O)C[C@@H](O[C@@H]5O[C@H](CO)[C@@H](O[C@@H]6OC[C@@H](O)[C@H](O)[C@H]6O)[C@H](O)[C@H]5O)CC[C@]34C=O)[C@@]1(O)CC[C@@H]2C1=CC(=O)OC1` was run?
Answer: -36.3% (active)

Question: `Oc1ccc2c3c1OC1[C@@H](O)CC[C@@]4(O)[C@@H](C2)N(CC2CCC2)CC[C@]314` (stereo not given in full) was tested. Which growth did it give?
Answer: 97.7% (inactive)

Question: `CCOC(=O)C(Cc1ccc(N(CCCl)CCCl)cc1)NC(=O)C(CC(C)C)NC(C)=O` (stereo not given) was tested. Which growth did it give?
Answer: 6.43% (active)

Question: `O=C(N/N=C\c1ccc(N(CCCl)CCCl)cc1Cl)c1cccnc1` was tested. Which growth did it give?
Answer: 87.5% (inactive)

Question: With `C=CCCCN=C=S` as the compound, how does the growth read?
Answer: 40.7% (inactive)

Question: How did the growth turn out when `CC[C@H](C)[C@H](NC(=O)[C@H]1CCCCN1C)C(=O)N(C)[C@H](C[C@@H](OC(C)=O)c1nc(C(=O)NC23CC(C(=O)OC)(C2)C3)cs1)C(C)C` was run?
Answer: 6.06% (active)

Question: Which growth does the source give for `C=CC[PH+](c1ccccc1)c1ccccc1.C=CC[PH+](c1ccccc1)c1ccccc1.[Cl][Pt][Cl]` here?
Answer: 7.63% (active)

Question: `O=P1(NCCCl)OCCCN1CCCl` (stereo not given) was tested. Which growth did it give?
Answer: 101% (inactive)

Question: How did the growth turn out when `COC(=O)[C@@H](C)C[C@H](Cc1ccccc1)NC(=O)c1csc([C@@H](C[C@H](C(C)C)N(C)C(=O)[C@@H](NC(=O)[C@H]2CCCCN2C)C2CC2)OC(C)=O)n1` was run?
Answer: 15.3% (inactive)

Question: With `COc1ccc(C(O)(C(=O)O)c2ccc(OC)cc2)cc1` as the compound, how does the growth read?
Answer: 87.1% (inactive)

Question: How did the growth turn out when `COc1ccc(/C=C\c2cc(OC)c(OC)c(OC)c2)c(NS(=O)(=O)c2ccc(F)cc2)c1O` was run?
Answer: 19.6% (inactive)

Question: `CC(=O)O[C@H]1C(=O)[C@@]2(C)[C@H]([C@H](OC(=O)c3ccccc3)[C@]3(O)C[C@H](OC(=O)[C@H](OC(=O)OC[C@@H]4COC(C)(C)O4)[C@@H](NC(=O)c4ccccc4)c4ccccc4)C(C)=C1C3(C)C)[C@]1(OC(C)=O)CO[C@@H]1C[C@@H]2O` was tested. Which growth did it give?
Answer: 14.7% (inactive)

Question: Which growth does the source give for `CCCCCSC1C2C(=O)C(Br)=CC13CCNc1c(O)c4c5c(c13)=[N+]2CCC=5C=N4` (stereo not given) here?
Answer: -45.5% (active)

Question: How did the growth turn out when `COc1ccc(/C=C\c2cc(OC)c(OC)c(OC)c2)cc1OCC(=O)Nc1nc2ccc(C(F)(F)F)cc2s1` was run?
Answer: 16.3% (inactive)

Question: With `COc1cccc(/C=C/[N+](=O)[O-])c1` as the compound, how does the growth read?
Answer: 50.4% (inactive)

Question: Which growth does the source give for `C=C1C(=O)O[C@H]2[C@H]1CC/C(COC(=O)C(=O)c1cn(Cc3ccccc3)c3ccccc13)=C\CC[C@@]1(C)O[C@@H]21` here?
Answer: -17.3% (active)

Question: `O=C1NC(=O)C(=Cc2cn(C(=O)c3ccccc3)c3ccccc23)C(=O)N1` was tested. Which growth did it give?
Answer: 88.3% (inactive)

Question: How did the growth turn out when `CC(=O)c1ccc(C(=O)NCC2CCC3(CC2)OOC2(CCCCC2)OO3)cc1` was run?
Answer: 63.4% (inactive)

Question: For `Cc1c(O)c(CN(CCCl)CCCl)cc(CN(CCCl)CCCl)c1O`, which growth is on record?
Answer: 75.2% (inactive)

Question: How did the growth turn out when `CCn1cnc2c(Nc3cccc(Cl)c3)nc(N[C@@H]3CCCC[C@@H]3N)nc21` was run?
Answer: -10.9% (active)

Question: For `CCOC(=O)[C@@H](C)C[C@H](Cc1ccccc1)NC(=O)c1csc([C@@H](C[C@H](C(C)C)N(C)C(=O)[C@@H](NC(=O)[C@H]2CCCCN2C)C(C)(C)C)OC(C)=O)n1`, which growth is on record?
Answer: 7.61% (active)

Question: For `COC(=O)[C@@H](C)C[C@H](Cc1ccccc1)NC(=O)c1csc(CC[C@H](C(C)C)N(C)C(=O)[C@@H](NC(=O)[C@H]2CCCCN2C)C(C)C)n1`, which growth is on record?
Answer: 14.4% (inactive)

Question: With `Cc1ccc(C(=O)NCCCOc2ccc(N3C(N)=NC(N)=NC3(C)C)cc2Cl)cc1S(=O)(=O)F` as the compound, how does the growth read?
Answer: 119% (inactive)

Question: With `CC(=O)ONc1ccc([N+](=O)[O-])c(C(F)(F)F)c1` as the compound, how does the growth read?
Answer: 96.4% (inactive)

Question: How did the growth turn out when `COC(=O)[C@@H](C[C@H](Cc1ccccc1)NC(=O)c1csc([C@@H](C[C@H](C(C)C)N(C)C(=O)[C@@H](NC(=O)[C@H]2CCCCN2C)C(C)C)OC(C)=O)n1)NC(=O)OCc1ccccc1` was run?
Answer: 11.8% [9.5 µM] (inactive)

Question: How did the growth turn out when `CN1C(=O)C23CC4(C56CC78SSC(CO)(C(=O)N7C5Nc5ccccc56)N(C)C8=O)c5ccccc5NC4N2C(=O)C1(CO)SS3` (stereo not given) was run?
Answer: -62.2% (active)

Question: `O=C(N/N=C/c1ccc(N(CCCl)CCCl)cc1)c1cccc2ccccc12` was tested. Which growth did it give?
Answer: 51.4% (inactive)

Question: `CC1=C(CCCOC(=O)CN)C2=C(C)C3(CC3)[C@@](C)(O)C(=O)C2=C1` was tested. Which growth did it give?
Answer: 84.5% (inactive)

Question: Which growth does the source give for `CC[C@H](C)[C@H](NC(=O)[C@H]1CCCCN1C)C(=O)N(C)[C@H](C[C@@H](OC(C)=O)c1nc(C(=O)N[C@@H](Cc2ccccc2)C[C@H](C)C(=O)OC)cs1)C(C)C` here?
Answer: 4.63% (active)

Question: How did the growth turn out when `CC(C)COC(C[N+](=O)[O-])C(Cl)(Cl)Cl` (stereo not given) was run?
Answer: 103% (inactive)

Question: How did the growth turn out when `Nc1cc2nc3ccccc3nc2cc1N` was run?
Answer: 91.1% (inactive)

Question: For `Fc1ccc(N2COOC3(OOC2)C2CC4CC(C2)CC3C4)cc1`, which growth is on record?
Answer: 92.8% (inactive)

Question: With `COC(=O)[C@H](C[C@H](Cc1ccccc1)NC(=O)c1csc([C@@H](C[C@H](C(C)C)N(C)C(=O)[C@@H](NC(=O)[C@H]2CCCCN2C)C(C)C)OC(C)=O)n1)NC(=O)OCc1ccccc1` as the compound, how does the growth read?
Answer: 16.1% [8.5 µM] (inactive)

Question: For `[Cl][Hg][c]1cc[c]([Hg][Cl])o1`, which growth is on record?
Answer: 14.3% (inactive)

Question: How did the growth turn out when `Cc1cc(N(CCCl)CCCl)ccc1C=Nc1cccnc1` was run?
Answer: 52.1% (inactive)

Question: With `O=C(CC1(O)C(=O)Nc2ccccc21)c1ccc(C(=O)NCC2CCC3(CC2)OOC2(CCCCC2)OO3)cc1` (stereo not given) as the compound, how does the growth read?
Answer: 58.4% (inactive)

Question: For `CN(C)C(=O)Oc1ccccc1`, which growth is on record?
Answer: 110% (inactive)

Question: For `O=[N+]([O-])c1cc([N+](=O)[O-])c(Nn2c3ccccc3c3ccccc32)c([N+](=O)[O-])c1`, which growth is on record?
Answer: 0.889% (active)
